The record followed here is PubChem BioAssay.

Assay [1] in a line: rapamycin-like changes in RPL19A-GFP expression – cell-based, S. cerevisiae, multiplex flow cytometry, primary screen (AID 1862; in the data active = percent of DMSO control GFP below about 86%;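 note: lower values mimic rapamycin by blocking the RPL19A rise seen in DMSO cells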). The following applies: S. cerevisiae RPL19A-GFP strain, flow cytometry fluorescence, 3 h; at 10 µM; stronger effect = lower value. On the technique in general: A flow cytometer gives signals particle by particle.
Assay [2] can be described thus: TOR pathway GLN3 branch reporter MEP2-GFP changes – S. cerevisiae, multiplex flow cytometry, primary screen (AID 1867;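 active = GFP response, as percent of the DMSO control, above the screen-wide mean plus 3 SD, about 139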;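 note: median GFP channel fluorescence of barcode-gated MEP2-GFP cells measured by flow cytometry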). The settings on record: S. cerevisiae MEP2-GFP strain, 3 h, at 10 µM, stronger effect = higher value, 100% means same as DMSO wells.
Assay [3] is described as follows: TOR pathway RTG branch CIT2 reporter changes – S. cerevisiae, GFP fusion, multiplex flow cytometry, primary screen (AID 1870;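 active = percent response above a set limit, the screen-wide mean plus 3 SD, cut at about 130% in these data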;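 note: barcoded CIT2-GFP strain pooled with four other GFP strains with rapamycin as positive control; median GFP fluorescence per well over plate mean of DMSO wells so 100% = DMSO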). The settings on record: S. cerevisiae CIT2-GFP expression, 3 h, at 10 µM, stronger effect = higher value.
The nature of assay [4]: TOR pathway LAP4-GFP level changes – S. cerevisiae, multiplex flow cytometry, primary screen (AID 1873;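 active = GFP signal, as percent of the solvent control, above the screen mean plus 3 SD, about 149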). The following applies: S. cerevisiae LAP4-GFP expression, 3 h, at 10 µM, stronger effect = higher value.
Assay [5] can be described thus: yeast AGP1-GFP level changes, GLN3 branch – cell-based, multiplex flow cytometry, S. cerevisiae, primary screen (AID 1887;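 active = GFP signal above the screen-wide mean plus 3 SD, that is over about 124.5% of the solvent control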;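 note: AGP1-GFP fusion strain of S. cerevisiae within a five-strain barcoded multiplex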). The settings on record: 3 h, at 10 µM, stronger effect = higher value.
Assay [6] is described as follows: reduced mouse 2C T cell binding to pMHC/ICAM-1 vesicles – MLPCN validation set, flow cytometry, LFA-1/ICAM-1 modulator project, pilot screen (AID 2523;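 active = response below a set limit, under 55% cells CD8-positive and vesicle-bound, and CD8 cells' 90th-percentile brightness under 279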;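 for vesicle binding response: mean PE anti-B7-1 fluorescence of CD8+ cells relative to row control; 100% = QL9-loaded vesicles with DMSO vehicle in the same plate row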). The following applies: 2C mouse CD8+ T cells, at 7 µM, stronger effect = lower value; double positive events: measured here: CD8+/vesicle+ event percentage.
For assay [7], the target named is Integrin beta-1 (Homo sapiens) + Integrin alpha-4 (Homo sapiens) (UniProt P13612+P05556). Put plainly: alpha4beta1 integrin LIBS antibody binding reduction – U937 cells, HUTS-21 mAb, flow cytometry, validation set, VLA-4 allosteric modulator project, pilot screen (AID 2674;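 active = inhibition above 50%, about 3 SD of the validation set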;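 note: antibody binding induced by the VLA-4 ligand LDV present at three times its Kd; 0% = LDV ligand with antibody and no compound and 100% = antibody without LDV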). The settings on record: HUTS-21 LIBS mAb binding, at 6.7 µM, stronger effect = higher value, binding induced by LDV ligand.
Integrin beta-1 (Homo sapiens) + Integrin alpha-4 (Homo sapiens), sequence (P05556 whole entry, looked up): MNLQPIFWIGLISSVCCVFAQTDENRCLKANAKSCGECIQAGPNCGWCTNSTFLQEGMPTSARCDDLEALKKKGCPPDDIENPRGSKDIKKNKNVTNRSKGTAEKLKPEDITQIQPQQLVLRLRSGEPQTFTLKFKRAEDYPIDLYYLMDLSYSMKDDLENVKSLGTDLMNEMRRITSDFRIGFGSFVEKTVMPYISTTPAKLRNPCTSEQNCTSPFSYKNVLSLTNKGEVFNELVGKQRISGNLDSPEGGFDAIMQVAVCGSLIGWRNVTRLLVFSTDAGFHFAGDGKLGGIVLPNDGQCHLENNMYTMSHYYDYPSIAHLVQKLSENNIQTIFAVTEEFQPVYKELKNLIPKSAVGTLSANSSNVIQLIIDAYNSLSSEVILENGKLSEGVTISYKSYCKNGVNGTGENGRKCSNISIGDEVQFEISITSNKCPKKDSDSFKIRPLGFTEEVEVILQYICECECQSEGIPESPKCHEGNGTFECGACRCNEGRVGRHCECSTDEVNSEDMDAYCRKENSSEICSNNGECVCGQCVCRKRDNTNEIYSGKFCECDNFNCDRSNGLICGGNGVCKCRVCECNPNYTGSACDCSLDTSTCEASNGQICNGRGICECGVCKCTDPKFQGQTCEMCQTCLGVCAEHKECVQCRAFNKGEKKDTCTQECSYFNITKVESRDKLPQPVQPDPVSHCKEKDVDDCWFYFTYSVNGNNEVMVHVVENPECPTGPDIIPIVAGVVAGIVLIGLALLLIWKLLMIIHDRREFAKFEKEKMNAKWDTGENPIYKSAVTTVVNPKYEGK
Integrin beta-1 (Homo sapiens) + Integrin alpha-4 (Homo sapiens), sequence (P13612 whole entry, looked up): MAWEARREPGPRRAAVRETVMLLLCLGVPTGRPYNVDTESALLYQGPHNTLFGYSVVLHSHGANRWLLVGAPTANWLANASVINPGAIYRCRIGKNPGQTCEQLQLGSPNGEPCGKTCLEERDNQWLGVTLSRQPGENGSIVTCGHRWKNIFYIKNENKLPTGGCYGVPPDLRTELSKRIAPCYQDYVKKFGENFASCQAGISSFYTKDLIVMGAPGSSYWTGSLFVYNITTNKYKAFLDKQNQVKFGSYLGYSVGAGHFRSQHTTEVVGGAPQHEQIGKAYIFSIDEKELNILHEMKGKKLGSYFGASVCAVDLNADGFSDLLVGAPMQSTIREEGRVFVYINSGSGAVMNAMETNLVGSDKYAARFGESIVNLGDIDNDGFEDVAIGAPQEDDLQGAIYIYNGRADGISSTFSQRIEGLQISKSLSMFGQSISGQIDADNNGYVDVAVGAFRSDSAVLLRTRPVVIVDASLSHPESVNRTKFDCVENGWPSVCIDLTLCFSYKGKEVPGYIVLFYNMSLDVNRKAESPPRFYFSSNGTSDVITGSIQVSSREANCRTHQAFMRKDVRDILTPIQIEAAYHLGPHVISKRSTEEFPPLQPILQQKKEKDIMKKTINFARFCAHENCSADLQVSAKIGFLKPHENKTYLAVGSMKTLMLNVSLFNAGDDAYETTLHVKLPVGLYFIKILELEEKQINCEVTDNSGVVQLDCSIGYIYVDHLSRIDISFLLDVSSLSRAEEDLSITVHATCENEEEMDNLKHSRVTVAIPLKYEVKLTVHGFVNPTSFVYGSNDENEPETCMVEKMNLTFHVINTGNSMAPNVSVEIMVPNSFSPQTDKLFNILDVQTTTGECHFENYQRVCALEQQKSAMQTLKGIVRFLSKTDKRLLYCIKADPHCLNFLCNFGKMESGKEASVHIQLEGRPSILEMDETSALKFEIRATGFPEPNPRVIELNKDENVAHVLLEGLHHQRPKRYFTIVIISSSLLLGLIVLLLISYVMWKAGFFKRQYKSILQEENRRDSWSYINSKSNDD

Assay [8] can be described thus: calorie-restriction mimetic ROS inhibitors, yeast – validation compound set, pilot screen (AID 2706;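 active = superoxide response below 65% of plate, a cut near 3 SD across the whole screen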;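 note: yeast exposed to compound for one week at 30 degrees C before staining; 100% = mean of all compound wells on the same plate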). The following applies: S. cerevisiae aging, superoxide DHE fluorescence; at 10 µM; stronger effect = lower value.
Assay [9] has as its target Beta-adrenergic receptor kinase 1 (Homo sapiens) (UniProt P25098). Put plainly: GRK2 binders displacing RNA aptamer, biochemical, validation, human GRK2, bead flow cytometry (AID 488806;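 active = aptamer binding inhibition above 30%, about 3 SD of noise from non-fluorescent compounds; inactive = inhibition at or below 30%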). The settings on record: bead-bound GRK2, FAM-aptamer displacement, at 10 µM, stronger effect = higher value.
Assay [10] concerns the target Beta-2 adrenergic receptor (Homo sapiens) (UniProt P07550). Put plainly: agonist-induced loss of surface beta2AR – cell-based, FAP fluorogen, flow cytometry, validation set, pilot screen (AID 504459;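 active = percent response above 42, roughly 3 SD of non-fluorescent test compounds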;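 note: agonist-driven loss of surface beta2AR via internalization measured by FAP dye flow cytometry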). The settings on record: Am2.2-beta2AR cells, at 10 µM, stronger effect = higher value.
In assay [11] the target is AP-2 complex subunit beta (Homo sapiens) (UniProt P63010). Description: beta-arrestin/AP2 interaction blockers – biochemical, validation set, GST-AP2 beads, flow cytometry, pilot screen (AID 504541;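 active = inhibition above 54%, about 3 SD of non-fluorescent compounds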;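 note: AP2 carries R879A mutation and is captured from E. coli lysate; bead-bound FITC arrestin peptide fluorescence measuring arrestin peptide binding to AP2; 0% = DMSO wells and 100% = excess unlabeled arrestin peptide control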). The following applies: FITC arrestin peptide, at 10 µM, stronger effect = higher value, AP2 beta2 appendage fragment, R879A mutant.
AP-2 complex subunit beta (Homo sapiens), sequence (P63010 whole entry, looked up, the tested form may be a part, one chain of several): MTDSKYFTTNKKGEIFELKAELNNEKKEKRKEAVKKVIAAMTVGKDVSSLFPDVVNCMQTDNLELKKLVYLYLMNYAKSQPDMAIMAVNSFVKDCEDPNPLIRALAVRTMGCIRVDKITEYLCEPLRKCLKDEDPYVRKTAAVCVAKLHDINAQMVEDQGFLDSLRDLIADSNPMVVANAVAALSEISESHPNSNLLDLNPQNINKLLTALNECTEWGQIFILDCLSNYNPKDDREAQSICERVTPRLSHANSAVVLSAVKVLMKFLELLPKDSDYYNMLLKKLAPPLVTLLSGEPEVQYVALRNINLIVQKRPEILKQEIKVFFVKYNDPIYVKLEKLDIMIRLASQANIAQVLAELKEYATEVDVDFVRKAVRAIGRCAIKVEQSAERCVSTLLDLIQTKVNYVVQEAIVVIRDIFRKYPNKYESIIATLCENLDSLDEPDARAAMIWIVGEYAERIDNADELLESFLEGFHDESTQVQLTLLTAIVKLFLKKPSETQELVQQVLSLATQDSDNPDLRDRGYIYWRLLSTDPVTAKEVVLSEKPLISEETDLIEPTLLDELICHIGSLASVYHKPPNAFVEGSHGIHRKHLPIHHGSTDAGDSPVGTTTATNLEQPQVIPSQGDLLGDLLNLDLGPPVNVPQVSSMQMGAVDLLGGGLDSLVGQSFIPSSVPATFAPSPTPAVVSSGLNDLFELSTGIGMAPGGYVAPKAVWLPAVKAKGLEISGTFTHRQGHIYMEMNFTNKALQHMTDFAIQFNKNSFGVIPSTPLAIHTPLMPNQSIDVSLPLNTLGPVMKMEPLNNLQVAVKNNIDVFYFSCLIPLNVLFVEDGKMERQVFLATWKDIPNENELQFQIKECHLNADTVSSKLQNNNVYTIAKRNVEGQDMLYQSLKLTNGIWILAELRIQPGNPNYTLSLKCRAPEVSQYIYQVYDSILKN
Assay [12] is described as follows: cytosolic pH regulators acting via V-ATPase – S. cerevisiae, pHLuorin, HTS validation (AID 504600; in the data active = response above about 15%;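 note: plate controls were DMSO for no effect and reference compound for full effect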). The settings on record: V-ATPase proton transport, at 10 µM, stronger effect = higher value.
Assay [13] relates to anti-desmoglein-3 scFv antibody binding to human DSG3. Put plainly: blockers of pathogenic pemphigus antibody–desmoglein-3 binding – biochemical, validation compound set, bead-based, flow cytometry, pilot screen (AID 588368;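 active = binding below the plate cutoff, the plate median minus 3 SD, with a reading above zero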;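 note: signal is the median channel fluorescence of bead-bound GFP antibody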). The following applies: Protein G beads, DSG3-Fc, scFv-GFP binding, at 10 µM, stronger effect = lower value.
Assay [14] can be described thus: Nile Red efflux blockade in pump-expressing yeast – validation compound set, multiplex, phenotypic, pilot screen (AID 588506;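 active = efflux inhibition above 0.42, the validation set average plus 4 SD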;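 note: Nile Red retained in cells so higher fluorescence means more efflux inhibition; 0 = negative control wells and 1 = enniatin B 25 µM full block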). The settings on record: S. cerevisiae pump-expressing triplex, Nile Red efflux flow cytometry; at 10 µM; stronger effect = higher value; the pumps come from Candida albicans.
Assay [15] deals with ATP-binding cassette sub-family B member 6 (Homo sapiens) (UniProt Q9NP58). Description: blockers of ABCB6-driven porphyrin uptake – K562-ABCB6 cells, flow cytometry, validation set, pilot screen (AID 588550).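 Note: 0% = DMSO wells and 100% = benzethonium chloride 70 µM positive control.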 The settings on record: K562-ABCB6 porphyrin accumulation, 1 h, at 10 µM, stronger effect = higher value.
ATP-binding cassette sub-family B member 6 (Homo sapiens), sequence (Q9NP58 whole entry, looked up): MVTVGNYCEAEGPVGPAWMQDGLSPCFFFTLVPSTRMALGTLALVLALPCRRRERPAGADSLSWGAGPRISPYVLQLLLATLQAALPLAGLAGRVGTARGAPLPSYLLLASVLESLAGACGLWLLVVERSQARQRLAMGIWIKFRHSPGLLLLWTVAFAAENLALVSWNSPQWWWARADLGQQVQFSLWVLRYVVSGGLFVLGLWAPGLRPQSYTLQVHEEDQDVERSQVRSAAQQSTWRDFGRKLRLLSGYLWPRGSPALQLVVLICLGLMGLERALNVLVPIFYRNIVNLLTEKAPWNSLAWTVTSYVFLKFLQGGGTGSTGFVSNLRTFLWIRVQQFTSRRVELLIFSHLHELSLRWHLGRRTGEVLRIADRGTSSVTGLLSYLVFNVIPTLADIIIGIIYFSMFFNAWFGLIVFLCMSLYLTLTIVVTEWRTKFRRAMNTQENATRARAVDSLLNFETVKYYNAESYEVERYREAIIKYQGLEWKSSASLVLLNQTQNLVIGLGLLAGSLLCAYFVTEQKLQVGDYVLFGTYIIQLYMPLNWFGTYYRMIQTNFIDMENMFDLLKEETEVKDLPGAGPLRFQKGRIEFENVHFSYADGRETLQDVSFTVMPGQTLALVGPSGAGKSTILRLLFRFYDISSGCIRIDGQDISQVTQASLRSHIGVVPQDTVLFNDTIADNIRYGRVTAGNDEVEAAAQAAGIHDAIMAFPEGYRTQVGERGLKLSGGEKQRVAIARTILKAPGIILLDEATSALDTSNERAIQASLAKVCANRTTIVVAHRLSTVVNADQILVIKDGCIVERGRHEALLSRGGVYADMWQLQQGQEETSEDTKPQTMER
Assay [16] can be described thus: AML differentiation inducers, ER-HoxA9 marrow cells – cell-based, GFP/MAC1 double positive, flow cytometry, validation set, primary screen (AID 588685;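 active = differentiation response of at least 50%, scaled between solvent and reference control, from cells with both markers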;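 note: compound exposure lasts four days before antibody staining and flow analysis; 0% = DMSO wells and 100% = 5 µM fulvestrant positive control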). The settings on record: stronger effect = higher value, normalized: vehicle 0, fulvestrant 100.

Results filed as inconclusive are left out. Activity calls are given as the source filed them.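 Rule for the calls, unless noted: active = inhibition above the screen-wide mean plus 3 SD, about 51%; inactive = the rest.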

Beta-2 adrenergic receptor (Homo sapiens), sequence (P07550 whole entry, looked up): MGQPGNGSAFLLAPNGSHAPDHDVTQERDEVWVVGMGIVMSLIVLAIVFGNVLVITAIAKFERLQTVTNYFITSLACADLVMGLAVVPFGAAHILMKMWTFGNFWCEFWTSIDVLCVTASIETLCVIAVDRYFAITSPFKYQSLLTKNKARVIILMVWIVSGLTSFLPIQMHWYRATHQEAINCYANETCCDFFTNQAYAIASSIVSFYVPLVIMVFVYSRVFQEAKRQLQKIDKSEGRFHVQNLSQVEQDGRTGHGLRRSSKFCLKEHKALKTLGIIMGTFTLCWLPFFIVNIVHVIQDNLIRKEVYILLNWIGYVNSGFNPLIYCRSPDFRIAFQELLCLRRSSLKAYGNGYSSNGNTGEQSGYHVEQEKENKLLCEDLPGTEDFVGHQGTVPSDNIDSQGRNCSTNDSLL
Beta-adrenergic receptor kinase 1 (Homo sapiens), sequence (P25098 whole entry, looked up): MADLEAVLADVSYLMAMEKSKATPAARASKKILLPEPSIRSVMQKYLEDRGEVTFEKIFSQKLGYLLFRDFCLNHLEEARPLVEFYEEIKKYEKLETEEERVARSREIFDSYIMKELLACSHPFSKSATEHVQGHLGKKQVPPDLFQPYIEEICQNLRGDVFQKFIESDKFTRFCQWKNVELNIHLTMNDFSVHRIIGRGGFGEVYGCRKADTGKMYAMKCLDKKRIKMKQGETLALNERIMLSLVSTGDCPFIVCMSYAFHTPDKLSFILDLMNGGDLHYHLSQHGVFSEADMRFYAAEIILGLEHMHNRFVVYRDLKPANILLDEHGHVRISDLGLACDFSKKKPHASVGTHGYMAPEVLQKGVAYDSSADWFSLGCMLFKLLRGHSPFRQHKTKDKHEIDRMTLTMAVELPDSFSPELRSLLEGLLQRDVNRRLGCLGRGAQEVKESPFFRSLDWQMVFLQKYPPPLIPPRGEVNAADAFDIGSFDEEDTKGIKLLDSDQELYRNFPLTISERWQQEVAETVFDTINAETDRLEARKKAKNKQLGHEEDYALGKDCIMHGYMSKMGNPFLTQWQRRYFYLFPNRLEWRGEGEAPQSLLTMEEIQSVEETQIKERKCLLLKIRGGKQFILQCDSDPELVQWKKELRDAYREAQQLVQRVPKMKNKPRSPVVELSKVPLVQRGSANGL

For the molecule `CN(C(=O)C(Cl)Cl)c1ccc(OC(=O)c2ccco2)cc1`, the percent of DMSO control GFP in assay [1] was 99% (inactive). Moreover, the GFP response vs DMSO in assay [2] was 105% (inactive); in assay [4] it was 98% (inactive). In [3], the percent response of DMSO control is 97.8% (inactive). For the same molecule, in assay [5], the GFP response, % of DMSO is 96.8% (inactive). Moreover, the double positive events in assay [6] came out at 59.3%. In assay [6], the vesicle binding response was 90.2% (inactive). The inhibition in assay [7] was -1.49% (inactive); in assay [11], 15.3% (inactive); in [15] it was 7% (inactive). Also, the superoxide response (% of plate) in [8] was 94% (inactive). Besides, the aptamer binding inhibition in assay [9] is 4% (inactive). Also, the response is 5.41% (inactive) in assay [10] and -0.32% (inactive) in assay [12]. Also, in assay [13], the binding (% of control) is 99% (inactive). Also, the efflux inhibition (fraction of control) in [14] was -0.04 (inactive). For the same molecule, the differentiation response in [16] is -3.67% (inactive).

`CC[N+](C)(C)c1cccc(O)c1`: in assay [1], the percent of DMSO control GFP is 103% (inactive). Further, the GFP response vs DMSO in assay [2] is 99.3% (inactive); in assay [4], 97.3% (inactive). For the same molecule, the percent response of DMSO control in assay [3] is 112% (inactive). Also, in [5], the GFP response, % of DMSO was 102% (inactive). Further, the double positive events in [6] stood at 57.5%. Moreover, in assay [6], the vesicle binding response was 123% (inactive). Besides, the inhibition in assay [7] is -0.45% (inactive); in [11], -0.12% (inactive); in assay [15], -7% (inactive). The superoxide response (% of plate) in assay [8] was 90.1% (inactive). Further, the aptamer binding inhibition in assay [9] was 56% (active). Further, the response was -3.94% (inactive) in assay [10] and -0.97% (inactive) in assay [12]. Further, in [13], the binding (% of control) is 103% (inactive). Moreover, the efflux inhibition (fraction of control) in assay [14] was -0.17 (inactive). In addition, in assay [16], the differentiation response was 7.09% (inactive).

Regarding `O=c1[nH]c(=O)n(C2CCCO2)cc1F` (stereo not given), in assay [1], the percent of DMSO control GFP was 93.5% (inactive). Besides, the GFP response vs DMSO in [2] was 117% (inactive); in [4], 81.4% (inactive). Besides, in assay [3], the percent response of DMSO control is 97.9% (inactive). Besides, in [5], the GFP response, % of DMSO was 95.6% (inactive). Besides, the double positive events in assay [6] was found to be 60.9%. The vesicle binding response in assay [6] is 137% (inactive). Also, the results for the inhibition in assay [7], in assay [11] and in assay [15] were -17.8% (inactive), -10.2% (inactive) and 14% (inactive), respectively. Besides, in assay [8], the superoxide response (% of plate) was 96.1% (inactive). Further, the aptamer binding inhibition in [9] is 7% (inactive). For the same molecule, the response in assay [10] was -4.34% (inactive); in [12], 6.89% (inactive). Also, in assay [13], the binding (% of control) is 110% (inactive). Moreover, the efflux inhibition (fraction of control) in assay [14] is 0.09 (inactive). Also, in [16], the differentiation response was 35.2% (inactive).

With `O=C(CCCn1c(=O)oc2ccccc21)N1CCN(c2ccc(F)cc2)CC1`, the percent of DMSO control GFP in assay [1] was 101% (inactive). The GFP response vs DMSO in [2] was 93% (inactive); in assay [4], 77.7% (inactive). In [3], the percent response of DMSO control is 103% (inactive). The GFP response, % of DMSO in assay [5] was 91.4% (inactive). Moreover, in assay [6], the double positive events was determined as 46.7%. For the same molecule, in [6], the vesicle binding response was 9.2% (active). Besides, the inhibition in [7] is -1.79% (inactive); in [11], -3.97% (inactive); in [15], 9% (inactive). Besides, the superoxide response (% of plate) in assay [8] is 111% (inactive). Further, in assay [9], the aptamer binding inhibition was 1% (inactive). Also, the response in assay [10] was 10.4% (inactive); in assay [12], 1.31% (inactive). In addition, the binding (% of control) in assay [13] is 102% (inactive). Besides, the efflux inhibition (fraction of control) in assay [14] was 0.15 (inactive). Besides, in assay [16], the differentiation response is -26.4% (inactive).

As to `C=CCNC(=O)c1ccc(-c2cccc([N+](=O)[O-])c2)o1`, in assay [1], the percent of DMSO control GFP is 98.8% (inactive). Besides, the GFP response vs DMSO in [2] is 101% (inactive); in [4] it was 107% (inactive). The percent response of DMSO control in [3] is 91.7% (inactive). For the same molecule, the GFP response, % of DMSO in [5] was 95.1% (inactive). Also, the double positive events in [6] turned out to be 52.6%. Moreover, the vesicle binding response in [6] is 773% (inactive). Further, the inhibition in assay [7] is 6.85% (inactive); in assay [11], -25% (inactive); in assay [15], 4% (inactive). The superoxide response (% of plate) in assay [8] is 101% (inactive). Further, the aptamer binding inhibition in assay [9] was 3% (inactive). The values for the response in assay [10] and in assay [12] were 9.11% (inactive) and -0.55% (inactive), respectively. Besides, the binding (% of control) in [13] is 101% (inactive). Also, the efflux inhibition (fraction of control) in assay [14] was -0.34 (inactive). Moreover, the differentiation response in assay [16] is 6.49% (inactive).

By inhibition is commonly meant the change of the read-out against control, counted positive when it falls.
